# Test results reported in the supplement of paper PMC9950053.
# Structures can show the parent of a compound that is named as a salt.
# System: Danio rerio larvae (5 dpf)
# Assay: 1-h baseline activity (% time moving, periods 1-6) minus DMSO control (percentage points); higher = more locomotor activity than DMSO larvae
# Conditions: 10 µM; exposure time: 3 h pre-incubation + 3 h imaging
# Description: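 Wild-type 5 dpf zebrafish larvae (n=48 per drug, 96-well plates, 28.5 °C) were exposed to Tocris FDA-approved library compounds at 10 µM (0.1% DMSO) for 3 h before and 3 h during imaging. Images were taken every 6 s during visual (moving coloured lines) and acoustic stimuli, and larvae were tracked with the DeepLabCut-based Z-LaP Tracker. Each behavioural measure is the treated-group mean minus the DMSO vehicle control mean (n=844), in percentage points. This mapping covers compounds with 4-character plate codes.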
row,SMILES,1-h baseline activity
1,CN(C)CCC[C@@]1(c2ccc(F)cc2)OCc2cc(C#N)ccc21 [Escitalopram oxalate],-24.4
2,C=CC(=O)N1CCC[C@@H](n2nc(-c3ccc(Oc4ccccc4)cc3)c3c(N)ncnc32)C1 [Ibrutinib],-7.48
3,Cc1ccsc1C(=CCCN1CCC[C@@H](C(=O)O)C1)c1sccc1C [Tiagabine hydrochloride],7.89
4,CC(c1cc2ccccc2s1)N(O)C(N)=O (stereo not given) [Zileuton],-1.65
5,NC(=O)N1c2ccccc2C=Cc2ccccc21 [Carbamazepine],-4.18
6,CN1CC(=O)N2[C@H](c3ccc4c(c3)OCO4)c3[nH]c4ccccc4c3C[C@@H]2C1=O [Tadalafil],10.9
7,CCN(CC)CCNC(=O)c1c(C)[nH]c(/C=C2\C(=O)Nc3ccc(F)cc32)c1C [Sunitinib malate],-14
8,CC(C)C(=O)OCC(=O)[C@@]12O[C@H](C3CCCCC3)O[C@@H]1C[C@H]1[C@@H]3CCC4=CC(=O)C=C[C@]4(C)[C@H]3[C@@H](O)C[C@@]12C [Ciclesonide],-10.2
9,CC(=O)S[C@@H]1CC2=CC(=O)CC[C@]2(C)[C@H]2CC[C@@]3(C)[C@@H](CC[C@@]34CCC(=O)O4)[C@H]12 [Spironolactone],-0.875
10,CCCCCCCCc1ccc(CCC(N)(CO)CO)cc1,-21.1
11,O=C(O)c1cc(/N=N/c2ccc(S(=O)(=O)Nc3ccccn3)cc2)ccc1O [Sulfasalazine],12.5
12,COCCCOc1cc(C[C@@H](C[C@H](N)[C@@H](O)C[C@H](C(=O)NCC(C)(C)C(N)=O)C(C)C)C(C)C)ccc1OC [Aliskiren hemifumarate],-5.54
13,Cc1nnc(C(C)C)n1C1C[C@H]2CC[C@@H](C1)N2CC[C@H](NC(=O)C1CCC(F)(F)CC1)c1ccccc1 (stereo in doubt) [Maraviroc],-3.33
14,COc1ccccc1OCCNCC(O)COc1cccc2[nH]c3ccccc3c12 (stereo not given) [Carvedilol],-12.4
15,Cc1cccc(C)c1OCC(C)N (stereo not given) [Mexiletine hydrochloride],3.37
16,CNC(=O)c1ccccc1Sc1ccc2c(/C=C/c3ccccn3)n[nH]c2c1 [Axitinib],-3.55
17,CN(CCOc1ccc(CC2SC(=O)NC2=O)cc1)c1ccccn1 (stereo not given) [Rosiglitazone],-1.36
18,CC(C)(C)NC(=O)[C@@H]1C[C@@H]2CCCC[C@@H]2CN1C[C@@H](O)[C@H](Cc1ccccc1)NC(=O)[C@H](CC(N)=O)NC(=O)c1ccc2ccccc2n1 [Saquinavir mesylate],-10.4
19,CCc1c2c(nc3ccc(OC(=O)N4CCC(N5CCCCC5)CC4)cc13)-c1cc3c(c(=O)n1C2)COC(=O)[C@]3(O)CC,-6.2
20,CCOC(=O)C1=C(COCCN)NC(C)=C(C(=O)OC)C1c1ccccc1Cl (stereo not given) [Amlodipine besylate],0.364

row,SMILES,1-h baseline activity
1,COc1cccc2c1C(=O)c1c(O)c3c(c(O)c1C2=O)C[C@@](O)(C(=O)CO)C[C@@H]3O[C@H]1C[C@H](N)[C@H](O)[C@H](C)O1 [Doxorubicin hydrochloride],-7.23
2,CC(=O)O[C@]1(C(C)=O)CC[C@H]2[C@@H]3C=C(C)C4=CC(=O)CC[C@]4(C)[C@H]3CC[C@@]21C [Megestrol Acetate],-13.7
3,COc1ccc(-c2ccc3cc(C(=O)O)ccc3c2)cc1C12CC3CC(CC(C3)C1)C2 [Adapalene],-1.21
4,CC1=Nc2ccc(Cl)cc2S(=O)(=O)N1 [Diazoxide],7.2
5,CCCN(CCc1cccs1)[C@H]1CCc2c(O)cccc2C1 [Rotigotine hydrochloride],-27
6,NS(=O)(=O)c1cc(C(=O)O)c(NCc2ccco2)cc1Cl [Furosemide],5.77
7,CC#C[C@]1(O)CC[C@H]2[C@@H]3CCC4=CC(=O)CCC4=C3[C@@H](c3ccc(N(C)C)cc3)C[C@@]21C [Mifepristone],-3.83
8,CN1CC[C@@H](NC(=O)Nc2ccc(C#N)cc2)C[C@@H]1c1nc2ccccc2[nH]1,-10
9,CC1(C)O[C@@H]2[C@@H](CO[C@@]3(COS(N)(=O)=O)OC(C)(C)O[C@@H]23)O1 [Topiramate],9.54
10,N[C@@H]1[C@H]2CN(c3nc4c(cc3F)c(=O)c(C(=O)O)cn4-c3ccc(F)cc3F)C[C@@H]12 [Trovafloxacin mesylate],4.29
11,NS(=O)(=O)Cc1noc2ccccc12 [Zonisamide],2.49
12,O=C(O[C@@H]1C[C@@H]2C[C@H]3C[C@H](C1)N2CC3=O)c1c[nH]c2ccccc12 [Dolasetron mesylate],-3.58
13,Clc1ccc(COC(Cn2ccnc2)c2ccc(Cl)cc2Cl)c(Cl)c1 (stereo not given) [Miconazole nitrate],-19.7
14,CN/C(=N\CCSCc1nc[nH]c1C)NC#N [Cimetidine],0.11
15,Nc1nc2[nH]cc(CCc3ccc(C(=O)N[C@@H](CCC(=O)O)C(=O)O)cc3)c2c(=O)[nH]1 [Pemetrexed],-1.52
16,Cc1ccc(O)c([C@H](CCN(C(C)C)C(C)C)c2ccccc2)c1 [Tolterodine L-tartrate],0.455
17,C[C@]12CCC(=O)C=C1CC[C@@H]1[C@@H]2[C@@H](O)C[C@@]2(C)[C@H]1CC[C@]2(O)C(=O)CO [Hydrocortisone],1.95
18,CN1CC2c3ccccc3Oc3ccc(Cl)cc3C2C1 (stereo not given) [Asenapine maleate],30.8
19,Cn1nnc2c(C(N)=O)ncn2c1=O [Temozolomide],5.97
20,COc1cc2nc(N3CCN(C(=O)C4COc5ccccc5O4)CC3)nc(N)c2cc1OC (stereo not given) [Doxazosin mesylate],-6.93
